Test results as given in PubChem BioAssay (EPA / NIEHS).
Records with an inconclusive call do not appear. Calls of active or inactive are those of the source. How the source made its calls: active means hit-call score of the fitted dose curve at least 0.9, where 1 is the maximum; inconclusive means response in the unintended direction; inactive means score below 0.9.

Target: human Vitamin D Receptor (VDR), VDR (gene 7421) (UniProt P11473)
Experiment: ATG_VDR_TRANS: Attagene TRANS-FACTORIAL HepG2 Assay for human Vitamin D Receptor (VDR) (AID 2283022)
Procedure, shortened: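 HepG2 cells were transiently transfected with multiple GAL4-UAS reporter units, so signal reflects exogenous chimeric receptor-Gal4 activity. After 24 h compound exposure, reporter mRNA was measured by RT-PCR, fluorescent labelling and capillary electrophoresis, fitted for gain of signal versus DMSO.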

human Vitamin D Receptor (VDR), VDR (gene 7421), sequence (P11473 whole entry, looked up): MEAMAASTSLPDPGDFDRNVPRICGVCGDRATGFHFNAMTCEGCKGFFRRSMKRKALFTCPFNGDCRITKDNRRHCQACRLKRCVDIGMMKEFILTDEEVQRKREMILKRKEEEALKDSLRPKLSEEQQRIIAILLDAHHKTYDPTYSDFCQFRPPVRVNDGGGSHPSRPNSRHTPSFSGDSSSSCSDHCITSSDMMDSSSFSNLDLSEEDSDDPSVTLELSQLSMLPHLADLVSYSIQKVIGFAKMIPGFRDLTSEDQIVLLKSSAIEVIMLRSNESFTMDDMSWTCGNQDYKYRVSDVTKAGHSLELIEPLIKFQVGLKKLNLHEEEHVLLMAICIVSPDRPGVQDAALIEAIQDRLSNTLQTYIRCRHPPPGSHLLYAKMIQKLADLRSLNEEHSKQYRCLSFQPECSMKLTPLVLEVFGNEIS

outcome, inactive:
COC(=O)c1sccc1S(N)(=O)=O
O=C(/C=C/C=C/c1ccc2c(c1)OCO2)N1CCCCC1
FC(F)(F)C(=NOCC1OCCO1)c1ccc(Cl)cc1
O=C1OC(=O)c2cc(Oc3ccc4c(c3)C(=O)OC4=O)ccc21
CCCCCCCCCCOS(=O)(=O)O
Cc1ccc(C2OC[C@@H]3OC(c4ccc(C)cc4)O[C@H]([C@H](O)CO)[C@@H]3O2)cc1 (some centres undefined)
CCCOC(=O)CCCCC(=O)OCCC
CC(C)c1ccc2cc(C(C)C)ccc2c1
CCOC(=O)c1ccc(N(C)C)cc1
CCCCCCCCCCOC(C)=O
CC(C)=CCCC(C)C=O (centres undefined)
CCOC(F)(F)C(F)(F)C(F)(F)C(F)(F)F
NC(=O)NNC(N)=O
COCC(C)N (centres undefined)
O=P(O)(O)Oc1ccccc1
CC(C)=CCC/C(C)=C\C#N
CCCCCCCCCCCCCOP(=O)(O)O
CC(C)c1ccc2c(c1)CC[C@H]1[C@](C)(CN)CCC[C@]21C
O=C(O)c1cc(Cl)cc([N+](=O)[O-])c1Cl
CCOC(=O)[C@H](C)O
CC/C=C\C/C=C\C/C=C\CCCCCCCC(=O)O
O=c1c2ccccc2nnn1CCl
OC1OCCOC1O (centres undefined)
CC(C)=CC1CC(C)CCO1 (centres undefined)
COc1ccc([C@@H]2CC(=O)c3c(O)cc(O[C@@H]4O[C@H](CO[C@@H]5O[C@@H](C)[C@H](O)[C@@H](O)[C@H]5O)[C@@H](O)[C@H](O)[C@H]4O)cc3O2)cc1OC
Cc1cc(C)c(C)c(C)c1
Nc1ccc2cc3ccccc3cc2c1
C=C(C)[C@@H]1CCC2=CCC[C@@H](C)[C@]2(C)C1
CCCCCCCCCCc1ccccc1
Cn1c([N+](=O)[O-])cnc1COC(N)=O
O=C(Oc1ccccc1)c1ccc2ccccc2c1O
CCC(C)OC(=O)c1ccc(O)cc1 (centres undefined)
O=S(=O)(O)CC(O)CCl (centres undefined)
COc1ccc(C(Cl)=C(c2ccc(OC)cc2)c2ccc(OC)cc2)cc1
